This passage reports growth inhibition results from PubChem BioAssay (NCI).

About 79,000 compounds went through this panel and 15% of them were active in at least one assay; those are over-represented in the sample as a whole. A number with no mark means an inactive call. The source made the active and inactive calls. No stated cut-off is given here; in the data, active means growth inhibition above about 70%; inactive means the rest. Where a SMILES comes first, the peptide text is derived from it. [ ]: non-standard residue; d: D form. The star is where a group is joined. ξ: configuration not given here. ξE = NC(CCC(=O)O)C(=O)O; Cbz = O=C(OCc1ccccc1)*

The nature of experiment [1]: NCI Yeast Anticancer Drug Screen. Data for the rad50 strain (AID 155).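 Further: 0% = growth of vehicle-only cultures of the same strain.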 The conditions noted are these: S. cerevisiae rad50 strain growth inhibition; at 50.0 µM; active compounds read high. The essentials: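 Inhibition values express reduced yeast growth in compound-treated cultures relative to vehicle-treated controls.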
Experiment [2] is described as follows: NCI Yeast Anticancer Drug Screen. Data for the mec2-1 strain (AID 157). The conditions noted are these: S. cerevisiae mec2-1 strain, at 50.0 µM, active compounds read high. The essentials: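 Using mec2-1 yeast: add compound, measure growth, express inhibition versus vehicle-treated cultures.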
A short description of experiment [3]: NCI Yeast Anticancer Drug Screen. Data for the sgs1 mgt1 strain (AID 161).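 Further: 0% = growth of cultures given vehicle only.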 The conditions noted are these: S. cerevisiae sgs1 mgt1 strain, at 50.0 µM, active compounds read high. The essentials: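 This yeast growth screen uses a strain with defined DNA-repair lesions; compound-treated growth is compared with vehicle-treated growth.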
The nature of experiment [4]: NCI Yeast Anticancer Drug Screen. Data for the cln2 rad14 strain (AID 165).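 Further: 0% = growth equal to vehicle treated cultures.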 The conditions noted are these: S. cerevisiae cln2 rad14 strain, at 50.0 µM, active compounds read high. Summed up: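 Yeast strain cln2 rad14, bearing defects in cell cycle control and DNA repair, serves as the test system; values reflect growth inhibition compared with vehicle.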
Experiment [5] can be described thus: NCI Yeast Anticancer Drug Screen. Data for the bub3 strain (AID 167). The conditions noted are these: S. cerevisiae bub3 mutant strain, at 50.0 µM, active compounds read high. The essentials:
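Steps: expose the mutant yeast strain to compound; grow alongside vehicle-treated cultures; measure growth; express inhibition against the vehicle cultures.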

Experiment [6] in a line: NCI Yeast Anticancer Drug Screen. Data for the mlh1 rad18 strain (AID 175). The conditions noted are these: S. cerevisiae mlh1 rad18 strain growth inhibition; at 50.0 µM; active compounds read high. The essentials:
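Steps: expose repair-defective yeast to compound; measure growth; express inhibition against vehicle-treated controls.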

For `CCOC(=O)c1ccc(Cl)cc1`, the growth inhibition in experiment [1] was -14%; in experiment [2] it was -16.8%; in experiment [3], -25.1%; in experiment [4], -23.8%; in experiment [5], -30.8%; in experiment [6] it was -25.1%.

As to `Cc1cccc(C)c1NC(=O)C(=O)CC(=O)CO`, the growth inhibition in experiment [1] is -9.45%; in experiment [2], -18.3%; in experiment [3], 14.1%; in experiment [4], 10.8%; in experiment [5], 21%; in experiment [6], -6.25%.

On to `O=S(=O)(O)c1cc(O)c(N=NC2S(=O)(=O)OCCOS2(=O)=O)c2ccccc12`, for which the growth inhibition in experiment [1] is 7.45%; in experiment [2], 2.7%; in experiment [3], 31.2%; in experiment [4], -9.2%; in experiment [5], 16.8%; in experiment [6] it was -4.05%.

As for `CC[O-].CC[O-].O=C([CH-]C(=O)c1cccnc1)c1ccccc1.O=C([CH-]C(=O)c1cccnc1)c1ccccc1.[Ti+4]`, the growth inhibition in experiment [1] was -0.05%; in experiment [2], 19.8%; in experiment [3], -19.9%; in experiment [4], -16.2%; in experiment [5] it was -11.6%; in experiment [6], -8.4%.

Consider `O=C(O)CCC(NC(=O)OCc1ccccc1)C(=O)NCC(=O)O` (stereo not given) (Cbz-[ξE]-Gly-OH), for which the growth inhibition in experiment [1] was 12.3%; in experiment [2] it was 2.85%; in experiment [3] it was 0.35%; in experiment [4] it was 46.8%; in experiment [5], 3.15%; in experiment [6], -6.5%.

`COc1ccc(O)c2c(=O)ccccc12`: the growth inhibition is 8.5% in experiment [1]; 7.15% in experiment [2]; -3% in experiment [3]; -13.8% in experiment [4]; 5.4% in experiment [5]; 5.55% in experiment [6].

Take `Cc1cc(C)c(NC(=O)NC2CCCCC2)c(C)c1`: the growth inhibition in experiment [1] was 4.7%; in experiment [2], 7.05%; in experiment [3], 23.6%; in experiment [4], -3.55%; in experiment [5], 34%; in experiment [6], 31.1%.

For the molecule `CC[C@H](/C=C/[C@@H](C)[C@H]1CC[C@H]2[C@@H]3CC[C@@H]4CC(=O)CC[C@]4(C)[C@H]3CC[C@]12C)C(C)C`, the growth inhibition in experiment [1] was 29.9%; in experiment [2], -13.8%; in experiment [3], 9.6%; in experiment [4], 1.15%; in experiment [5] it was 35.5%; in experiment [6], 34%.

For the molecule `O=P(O)(OCC(Br)CBr)OCC(Br)CBr` (stereo not given), the growth inhibition in experiment [1] is -12.4%; in experiment [2], -7.05%; in experiment [3], 11.2%; in experiment [4], -45%; in experiment [5] it was 1.75%; in experiment [6], 23.8%.

For `Clc1cccc2nc(-c3ccccn3)n(CCc3ccncc3)c12`, the growth inhibition in experiment [1] was 90% (active); in experiment [2], 51.1%; in experiment [3] it was 84.7% (active); in experiment [4], 60.6%; in experiment [5], 74.7% (active); in experiment [6], 86.2% (active).

As to `CS(=O)c1nsc(S(C)=O)c1C#N` (stereo not given), the growth inhibition was 1.05% in experiment [1]; -9.7% in experiment [2]; -1.5% in experiment [3]; -35.6% in experiment [4]; -9.95% in experiment [5]; -10.6% in experiment [6].

`Cc1cccc(C)c1NC(=O)N(Cc1ccccc1)Cc1ccccc1`: the growth inhibition is 1.65% in experiment [1]; 15.2% in experiment [2]; 20.6% in experiment [3]; -2% in experiment [4]; 36.7% in experiment [5]; 30.6% in experiment [6].

`O=C1NN(c2ccccc2)CCO1`: the growth inhibition in experiment [1] is -2.45%; in experiment [2] it was -3.2%; in experiment [3], -5.25%; in experiment [4] it was -18.6%; in experiment [5], 0.1%; in experiment [6], 2.15%.

With `CCN(CC)C(=O)CC(C)(C)O`, the growth inhibition was 4.95% in experiment [1]; 9.15% in experiment [2]; -5.75% in experiment [3]; -0.9% in experiment [4]; 6.15% in experiment [5]; -1.6% in experiment [6].

Consider `NNC(=O)c1ccc[n+](CCc2ccccc2)c1`, for which the growth inhibition in experiment [1] is -1.25%; in experiment [2] it was -8.55%; in experiment [3], -34%; in experiment [4], -34%; in experiment [5], -30.4%; in experiment [6], -5.5%.

For the molecule `S=C1SC(=Nc2ccccc2)C(=Nc2ccccc2)N1c1ccc2ccccc2c1`, the growth inhibition is 8.2% in experiment [1]; 8.75% in experiment [2]; 28.5% in experiment [3]; 12.8% in experiment [4]; 27.9% in experiment [5]; 24.1% in experiment [6].

For `CCc1c[nH]c(C=O)c1CC`, the growth inhibition in experiment [1] is 6.35%; in experiment [2], -14.1%; in experiment [3] it was -12.5%; in experiment [4], 11.4%; in experiment [5], -10.8%; in experiment [6], 18.6%.

`C/C(CC(=O)Nc1ccc(C)cc1C)=N/N=C(N)N`: the growth inhibition in experiment [1] was -10.8%; in experiment [2] it was -17.2%; in experiment [3], -15.2%; in experiment [4], 15.4%; in experiment [5], -17.7%; in experiment [6] it was -17.1%.

Consider `CC1=NC(=O)C(C)(c2ccccc2)N1CCc1ccccc1` (stereo not given), for which the growth inhibition in experiment [1] is -0.05%; in experiment [2], 8.4%; in experiment [3], -8.75%; in experiment [4] it was -16.9%; in experiment [5], -10.6%; in experiment [6], -28.6%.

Take `COC(=O)NC1=Nc2ccccc2N(C(=O)Oc2ccccc2)S1`: the growth inhibition in experiment [1] was 7.8%; in experiment [2], 0.6%; in experiment [3], 26.4%; in experiment [4], 23.6%; in experiment [5], 83.2% (active); in experiment [6] it was 33.9%.
